The entries come from a sample that favours hits as a whole.
Chlamy TAG: increases triacylglycerol in Chlamydomonas reinhardtii; Chlamydomonas reinhardtii TAG, Nile Red fluorescence, 72 h; 0.84% of 44,000 active; calls only at 10 µM (by protocol); call rule not given here;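 note: hits raise Nile Red signal meaning more stored TAG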
An asterisk follows results filed as active; i = inactive; + = active, no number.

SMILES	Chlamy TAG
COc1cc(C(=O)Nc2ccc(S(=O)(=O)N3CCCCC3C)cc2)cc(OC)c1OC (stereo unspecified)	i
CC1CCCN(C(=O)COc2ccc(Cl)cc2)C1 (stereo unspecified)	+
CC(=O)c1cccc(NC(=O)CCSc2ccccc2)c1	i
CC(=O)c1ccccc1NC(=O)c1ccccc1Br	i
Cc1ccc(NC(=O)CCC(=O)O)c(C)c1	i
O=C(NCC1CCN(C(=O)c2ccc3c(c2)OCO3)CC1)c1ccc2c(c1)OCO2	i
OCCN1CCN(C2CCCCCCC2)CC1	i
CCOc1ccccc1C(=O)NC1CC1	+
Cc1cccc(Nc2nnc(C)c(=O)[nH]2)c1	i
CCc1nnc(NC(=O)C(CC(C)C)N2C(=O)c3ccccc3C2=O)s1 (stereo unspecified)	i
C=CCN(C(=O)c1ccccc1F)c1nnc(-c2ccc(Cl)cc2)s1	i
COc1ccc(C2CC(=O)n3nc(-c4ccc(C)cc4)nc3S2)cc1 (stereo unspecified)	i
CC(C)c1ccc(OCC(=O)N2CCN(c3ccccc3)CC2)cc1	i
CC(C)C(=O)Nc1cccc(NC(=O)c2ccc([N+](=O)[O-])cc2)c1	i
CC(C(=O)NC1CC2CCC1C2)N(c1ccccc1)S(C)(=O)=O (stereo unspecified)	i
COc1ccccc1-n1c(CCC(=O)O)ccc1-c1ccc(Br)cc1	i
Clc1ccc(N2CCN(Cc3ccsc3)CC2)cc1	+
O=[N+]([O-])c1ccccc1CN1CCC(N2CCCCC2)CC1	i
COc1ccc(CN(C)C2CCN(C)CC2)c(OC)c1OC	i
CC(C)c1ccc(CN2CCOCC2)cc1	+
CC(C)=CCC[C@H](C)CCN1CCN(C)CC1	+
COc1ccc(NC(=O)COc2ccccc2[N+](=O)[O-])c(OC)c1	i
O=C(NCCN1CCOCC1)c1cncc(Br)c1	i
N#Cc1c(-n2ncnc2-c2ccc(F)cc2)sc2c1CCCC2	i
